Reference: the supplement of paper PMC12350171
Counter-ions that a name gives are not always drawn. Values without a mark were called inactive.

Assays:
Conditions in all cases: 20 µM
[1] = system: Salmonella enterica typhimurium; assay: growth AUC normalised to DMSO control (fraction of control); higher = less growth inhibition, active = hit call of the paper
Outline: (§1)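 Pathogens were passaged twice under anaerobic conditions, then inoculated into pre-reduced mGAM plates at a starting OD578 of 0.01, with compound at 20 μM and 1% DMSO, and sealed with breathable membranes. For Haemophilus parainfluenzae, the medium was supplemented with hemin and NAD. OD578 was read every hour for 24 h in three biological replicates. Growth-curve AUC was calculated by the trapezoidal rule up to the exponential-to-stationary transition and normalised to DMSO controls on the same plate.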

[2] = system: Shigella flexneri; assay: as above
Outline: as §1

[3] = system: Vibrio cholerae; assay: as above
Outline: as §1

[4] = system: Yersinia pseudotuberculosis; assay: as above
Outline: as §1

[5] = system: P. vulgatus RND KO; assay: growth AUC normalised to DMSO control (median) (fraction of control); higher = less growth inhibition, active = hit call of the paper
Outline: (§2)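 Anaerobic growth was tracked hourly at OD578 for 24 h in 96-well plates of mGAM seeded at OD578 0.01 with each approved-drug library compound at 20 μM and 1% DMSO. Strains had first been passaged twice overnight without oxygen. Three biological replicates were run. The reported median is the area under the curve, calculated by the trapezoidal rule on curves truncated at entry into stationary phase and normalised to vehicle wells on the same plate.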

[6] = system: P. vulgatus WT; assay: as above
Outline: as §2

[7] = system: S. enterica typhimurium WT; assay: as above
Outline: as §2

[8] = system: S. enterica typhimurium tolC KO; assay: as above
Outline: as §2
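Throughout, for growth AUC normalised to DMSO control (median): active when median AUC fell below 0.1.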

Row | Compound | growth AUC normalised to DMSO control [1] | growth AUC normalised to DMSO control [2] | growth AUC normalised to DMSO control [3] | growth AUC normalised to DMSO control [4] | growth AUC normalised to DMSO control [5] | growth AUC normalised to DMSO control [6] | growth AUC normalised to DMSO control [7] | growth AUC normalised to DMSO control [8]
1 | NS(=O)(=O)c1cc2c(cc1Cl)N=CNS2(=O)=O [Chlorothiazide] | 1.01 | 0.998 | 1.02 | 1.01 | 1.03 | 1.07 | 1.01 | 1.01
2 | CCCCOc1ccc(CC(=O)NO)cc1 [Bufexamac] | 0.996 | 0.974 | 1.01 | 0.956 | 1.01 | 0.991 | 0.997 | 0.967
3 | CCN(CC)CCOC(=O)C(c1ccccc1)C1CCCCC1 (centres undefined) [Drofenine hydrochloride] | 0.989 | 1.01 | 0.929 | 1 | 1.01 | 1.03 | 0.989 | 0.943
4 | CC(N)(Cc1ccc(O)c(O)c1)C(=O)O (centres undefined) [(L) Methyldopa] | 1.01 | 1.01 | 1.01 | 0.973 | 1.03 | 1.05 | 1.01 | 1.01
5 | CN1CCC(=C2c3ccccc3CC(=O)c3sccc32)CC1 [Ketotifen fumarate] | 1.01 | 0.999 | 0.985 | 1.01 | 0.979 | 0.997 | 1.01 | 0.999
6 | CCN(CC)CCOC(=O)C1(c2ccc([N+](=O)[O-])cc2)CCCC1 [Nitrocaramiphen hydrochloride] | 0.993 | 0.993 | 0.974 | 0.996 | 1.03 | 1.05 | 1 | 1
7 | Nc1ccn([C@@H]2O[C@H](CO)[C@@H](O)C2(F)F)c(=O)n1 [Gemcitabine] | 1.01 | 1.04 | 1.01 | 1.03 | 1.01 | 1.02 | 0.983 | 
8 | CO[C@@]1(NC(=O)C(C(=O)O)c2ccc(O)cc2)C(=O)N2C(C(=O)O)=C(CSc3nnnn3C)CO[C@@H]21 (some centres undefined) [Moxalactam disodium salt] | 0.00566 (active) | 0.0488 (active) | 0.639 (active) | 0.149 (active) | 0.0332 (active) | 0.0488 (active) |  | 
9 | CCN(CC)CCNC(=O)COc1ccc(OC)cc1 [Mefexamide hydrochloride] | 1 | 0.982 | 0.995 | 1.01 | 0.988 | 0.97 | 1.01 | 0.998
10 | CC1COc2c(N3CCN(C)CC3)c(F)cc3c(=O)c(C(=O)O)cn1c23 (centres undefined) [Ofloxacin] | 0.00746 (active) | 0.0235 (active) | 0.031 (active) | 0.0386 (active) | 0.0133 (active) | 0.0136 (active) | 0.0106 (active) | 0.00311 (active)
11 | CN1CC2c3ccccc3Oc3ccc(Cl)cc3C2C1 (centres undefined) [Asenapine maleate] | 0.954 | 0.974 | 0.837 (active) | 0.976 | 0.939 | 0.948 | 0.973 | 0.935
12 | O=C(Nc1ccccc1)OCC(CN1CCCCC1)OC(=O)Nc1ccccc1 (centres undefined) [Diperodon hydrochloride] | 1.01 | 1.03 | 0.999 | 1.01 | 0.998 | 1.01 | 0.997 | 0.986
13 | c1ccc(C2CN3CCSC3=N2)cc1 (centres undefined) [Tetramisole hydrochloride] | 1.01 | 1.03 | 1.01 | 1.01 |  |  |  | 
14 | COc1cc(C(=O)NS(=O)(=O)c2ccccc2C)ccc1Cc1cn(C)c2ccc(NC(=O)OC3CCCC3)cc12 [Zafirlukast] | 0.961 | 0.982 | 0.966 | 0.988 | 0.84 | 0.891 | 1.01 | 0.962
15 | CN(C)CCN1C(=O)c2ccccc2N(C)c2ccccc21 [Dibenzepine hydrochloride] | 0.986 | 0.972 | 0.984 | 0.977 | 0.994 | 0.979 | 0.988 | 0.992
16 | CCCNC(=O)NS(=O)(=O)c1ccc(Cl)cc1 [Chlorpropamide] | 1 | 1.02 | 1.01 | 0.996 | 1.02 | 1.06 | 1.01 | 1.04
17 | CC(C)NC(=N)NC(=N)Nc1ccc(Cl)cc1 [Proguanil hydrochloride] | 0.959 | 0.962 | 0.985 | 0.992 | 1 | 1.01 | 0.988 | 0.984
18 | COc1c(O[C@@H]2O[C@H](CO)[C@@H](O)[C@H](O)[C@H]2O)cc2c(c1OC)-c1ccc(SC)c(=O)cc1[C@@H](NC(C)=O)CC2 [Thiocolchicoside] | 0.993 | 0.98 | 1 | 0.988 | 1.01 | 0.999 | 1 | 1
19 | CN(C)CC/C=C1/c2ccccc2Sc2ccc(Cl)cc21 [Chlorprothixene hydrochloride] | 0.997 | 0.988 | 0.817 (active) | 0.996 | 0.904 | 0.887 | 0.999 | 0.912
20 | O=C(CCCN1CCC(O)(c2ccc(Br)cc2)CC1)c1ccc(F)cc1 [Bromperidol] | 1.02 | 0.984 | 0.999 | 0.997 | 0.999 | 1.01 | 0.998 | 0.974
21 | N[C@@H](Cc1cc(I)c(Oc2cc(I)c(O)c(I)c2)c(I)c1)C(=O)O [(L) Thyroxine] | 1.01 | 1.02 | 1.03 | 1.02 | 0.994 | 1.06 | 1.02 | 0.983
22 | Cc1cc(-n2c(=O)[nH]c(=O)n(C)c2=O)ccc1Oc1ccc(SC(F)(F)F)cc1 [Toltrazuril] | 1.01 | 0.995 | 1 | 1.01 |  |  |  | 
23 | COc1ccc2[nH]c([S+]([O-])Cc3ncc(C)c(OC)c3C)nc2n1 (centres undefined) [Tenatoprazole] | 0.988 | 1 | 0.894 | 0.998 | 1.03 | 1.06 | 1 | 0.963
24 | O=c1[nH]cc(F)c(=O)[nH]1 [5-fluorouracil] | 0.842 (active) | 0.745 (active) | 0.942 | 0.927 | 0.0695 (active) | 0.0782 (active) | 0.809 | 0.806
25 | COc1ccc(C(=O)c2ccccc2)c(O)c1 [Oxybenzone] | 1.03 | 1.03 | 1 | 1 | 1.05 | 1.06 | 1 | 0.954
26 | c1ccc(CN(CC2=NCCN2)c2ccccc2)cc1 [Antazoline hydrochloride] | 0.999 | 1.01 | 1.01 | 1 | 1.03 | 1.05 | 0.996 | 1
27 | NCCCC(O)(P(=O)(O)O)P(=O)(O)O [Alendronate sodium] | 1.03 | 1.05 | 1.1 | 1.02 | 1.05 | 1.06 | 1 | 0.99
28 | CC(=O)O[C@]1(C(C)=O)CC[C@H]2[C@@H]3C=C(C)C4=CC(=O)CC[C@@H]4[C@H]3CC[C@@]21C [Nomegestrol acetate] | 0.991 | 1.03 | 1.06 | 1.01 | 0.963 | 1 | 1.03 | 0.94
29 | CCc1cccc(CC)c1NC(=O)CN(CC(=O)O)CC(=O)O [Etifenin] | 0.985 | 0.99 | 0.989 | 0.999 | 0.998 | 1.01 | 1 | 0.993
30 | Cc1c(N(C)CS(=O)(=O)O)c(=O)n(-c2ccccc2)n1C [Dipyrone sodium salt] | 1.02 | 1.03 | 1.09 | 1.02 | 0.999 | 0.996 | 1.01 | 0.999
